The record followed here is PubChem BioAssay (NCI).

Among the test systems are HCT-15 colon; HT29 colon; SNB-75 CNS; SNB-19 CNS; U251 CNS; PC-3 prostate; SK-MEL-5 melanoma; LOX IMVI melanoma; SK-MEL-28 melanoma.
Common to all, as to assay: NCI-60 one-dose screen, 48 h (100 = growth as untreated, 0 = no growth, -100 = all killed)
Holding throughout (details): 10 µM unless noted

About 83,000 compounds went through this panel and 20% of them were active in at least one assay; those are over-represented in the sample as a whole.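 Step 1: grow cells in 96-well plates. Step 2: add test compound at a single concentration. Step 3: incubate 48 h. Step 4: record percent growth.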 A number with no mark means an inactive call. The source made the active and inactive calls. The calls were made as follows: active = growth percent below 10; inactive = the rest.

In the case of `Cc1cc(N2CCN(C)CC2)nc(N(CCNc2ccnc3cc(Cl)ccc23)Cc2ccco2)n1`, the growth in the assay with HCT-15 colon is 18.1%; in the assay with HT29 colon, 5.75% (active); with SNB-75 CNS it was 66.3%; in the assay with SNB-19 CNS, 36.8%; in the assay with U251 CNS, 39.3%; in the assay on PC-3 prostate it was 34.8%. The results for the growth in the assay on SK-MEL-5 melanoma, with LOX IMVI melanoma and in the assay on SK-MEL-28 melanoma were -82% (active), -5.64% (active) and -72.3% (active), respectively.

For the compound `CC1(c2ccccc2)OC1C(=O)O` (stereo unspecified), the growth with HCT-15 colon is 106%; in the assay on HT29 colon, 102%; with SNB-75 CNS, 91.6%; in the assay on SNB-19 CNS it was 109%; with U251 CNS it was 117%; in the assay on PC-3 prostate, 106%. Also, the growth with SK-MEL-5 melanoma is 103%; in the assay with LOX IMVI melanoma it was 97.4%; in the assay with SK-MEL-28 melanoma it was 98.7%.

For the compound `Cn1cc(-c2csc(-c3cn(CCNC(=O)OC(C)(C)C)c4ccc(F)cc34)n2)c2cccnc21`, the growth in the assay on HCT-15 colon is 52.8%; with HT29 colon, 76.2%; in the assay on SNB-75 CNS it was 86.3%; in the assay with SNB-19 CNS, 90.3%; in the assay on U251 CNS it was 82.2%; with PC-3 prostate it was 25.9%. The figures for the growth with SK-MEL-5 melanoma, with LOX IMVI melanoma and in the assay with SK-MEL-28 melanoma were 23.6%, 71.9% and 88.7%, respectively.

In the case of `C#CCC(C)(O)/C=C/C1=C(C)CCCC1(C)C` (stereo unspecified), the growth in the assay on HCT-15 colon is 107%; in the assay with HT29 colon, 86.2%; with SNB-75 CNS, 87%; with SNB-19 CNS, 95.8%; in the assay with U251 CNS it was 86.1%; in the assay with PC-3 prostate, 77.6%. Moreover, the growth is 98.4% with SK-MEL-5 melanoma, 96.4% with LOX IMVI melanoma and 101% in the assay on SK-MEL-28 melanoma.

`O=C1CCC/C=C\C[C@H]2C=C(Cl)C(=O)/C2=C/C[C@H](CCCCC(F)(F)F)OC(=O)CCC/C=C\C[C@H]2C=C(Cl)C(=O)/C2=C/C[C@H](CCCCC(F)(F)F)O1`: the growth with HCT-15 colon is 1.46% [7.5 µM] (active); in the assay on HT29 colon, -50.5% [7.5 µM] (active); with SNB-75 CNS, -1.55% [7.5 µM] (active); in the assay on SNB-19 CNS, -37.9% [7.5 µM] (active); in the assay with U251 CNS, -67.7% [7.5 µM] (active); in the assay with PC-3 prostate, -44.8% [7.5 µM] (active). The results for the growth in the assay with SK-MEL-5 melanoma, in the assay with LOX IMVI melanoma and in the assay with SK-MEL-28 melanoma were -94.1% [7.5 µM] (active), -80.2% [7.5 µM] (active) and -52.6% [7.5 µM] (active), respectively.

On to `C=C1C(=O)O[C@H]2[C@H]1CC/C(COC(=O)NCc1cc3ccccc3[nH]1)=C\CC[C@@]1(C)O[C@@H]21`, for which the growth in the assay with HCT-15 colon was -4.13% (active); in the assay on HT29 colon, -42.6% (active); in the assay on SNB-75 CNS it was 62%; in the assay with SNB-19 CNS, 58.8%; in the assay with U251 CNS it was 54.6%; with PC-3 prostate, 38%. Moreover, the growth is 9.31% (active) in the assay with SK-MEL-5 melanoma, -15.8% (active) in the assay with LOX IMVI melanoma and -26.9% (active) in the assay with SK-MEL-28 melanoma.

Regarding `Cc1cc(N2CCCCC2)nc(N(CCCNc2ccnc3cc(Cl)ccc23)Cc2ccco2)n1`, the growth with HCT-15 colon was 11.3%; with HT29 colon, 2.02% (active); in the assay on SNB-75 CNS, 54.3%; in the assay on SNB-19 CNS it was 27.4%; in the assay with U251 CNS it was 24.7%; in the assay with PC-3 prostate it was 2.61% (active). Besides, the growth is -91.8% (active) in the assay with SK-MEL-5 melanoma, -34.7% (active) with LOX IMVI melanoma and -23.5% (active) with SK-MEL-28 melanoma.

With `COC(=O)[C@]12CC[C@@H](C)[C@H](C)[C@@H]1C1=CC[C@@H]3[C@@]4(C)C[C@@H](OC(C)=O)[C@H](O)[C@@](C)(COC(C)=O)[C@@H]4[C@H](O)C[C@@]3(C)[C@]1(C)CC2`, the growth is -79.4% (active) in the assay with HCT-15 colon; -84.1% (active) in the assay with HT29 colon; -81.1% (active) in the assay on SNB-75 CNS; -82.6% (active) in the assay with SNB-19 CNS; -94.2% (active) in the assay on U251 CNS; -95.1% (active) in the assay on PC-3 prostate. Also, the values for the growth with SK-MEL-5 melanoma, with LOX IMVI melanoma and with SK-MEL-28 melanoma were -99.9% (active), -100% (active) and -88.3% (active), respectively.

Turning to `O=Cc1nc2ccccc2[nH]1`, the growth with HCT-15 colon was 108%; in the assay on HT29 colon, 91%; in the assay on SNB-75 CNS, 80%; in the assay on SNB-19 CNS, 101%; in the assay with U251 CNS, 92.2%; in the assay on PC-3 prostate it was 78.7%. For the same compound, the growth was 102% with SK-MEL-5 melanoma, 91.2% with LOX IMVI melanoma and 116% in the assay with SK-MEL-28 melanoma.

`COC(=O)[C@]12CC[C@@H](C)[C@H](C)[C@@H]1C1=CC[C@@H]3[C@@]4(C)C[C@@H](OC(C)=O)[C@H](OC(C)=O)[C@@](C)(COC(C)=O)[C@@H]4[C@H](O)C[C@@]3(C)[C@]1(C)CC2`: the growth in the assay with HCT-15 colon is 7.64% (active); in the assay with HT29 colon it was 2.23% (active); with SNB-75 CNS, 34.6%; in the assay on SNB-19 CNS, 24.2%; in the assay on U251 CNS, 7.43% (active); in the assay on PC-3 prostate, 4.25% (active). Further, the growth is -71.5% (active) in the assay on SK-MEL-5 melanoma, 2.68% (active) in the assay with LOX IMVI melanoma and 38.6% in the assay with SK-MEL-28 melanoma.

As to `Clc1ccc2c(NCCNc3nc(-c4ccccc4)cc(-c4ccccc4)n3)ccnc2c1`, the growth in the assay with HCT-15 colon is -74.2% (active); in the assay with HT29 colon, -54.3% (active); in the assay on SNB-75 CNS, -72.2% (active); in the assay on SNB-19 CNS it was -51.7% (active); in the assay with U251 CNS it was -90.6% (active); in the assay with PC-3 prostate it was -88.5% (active). Further, the growth in the assay on SK-MEL-5 melanoma is -93.4% (active); in the assay on LOX IMVI melanoma, -76.7% (active); in the assay with SK-MEL-28 melanoma it was -90.7% (active).

For `C=C1C(=O)O[C@H]2[C@H]1CC/C(COC(=O)N[C@H](Cc1c[nH]c3ccccc13)C(=O)OC)=C\CC[C@@]1(C)O[C@@H]21`, the growth in the assay on HCT-15 colon was 1.89% (active); in the assay with HT29 colon it was 14.9%; in the assay on SNB-75 CNS, 82%; with SNB-19 CNS, 66.7%; with U251 CNS, 72.7%; in the assay with PC-3 prostate, 57.3%. Further, the growth in the assay with SK-MEL-5 melanoma was 39%; with LOX IMVI melanoma, 13.7%; in the assay with SK-MEL-28 melanoma it was 9.69% (active).

As for `C[C@@H](C(=O)O)c1ccc2c3cc(Cl)ccc3n(Cc3cc(=O)oc4ccc(Cl)cc34)c2c1`, the growth was 99.1% in the assay with HCT-15 colon; 96.9% in the assay on HT29 colon; 90.8% with SNB-75 CNS; 101% in the assay on SNB-19 CNS; 101% in the assay on U251 CNS; 98.3% with PC-3 prostate. In addition, the growth in the assay with SK-MEL-5 melanoma is 98.4%; in the assay on LOX IMVI melanoma it was 96.4%; in the assay on SK-MEL-28 melanoma, 99.9%.

For `Cc1cccc(C)c1NC(=O)CSC(=S)N1CCN(CCOCCO)CC1`, the growth is 105% in the assay on HCT-15 colon; 93.6% in the assay on HT29 colon; 96.7% in the assay on SNB-75 CNS; 99% in the assay with SNB-19 CNS; 104% with U251 CNS; 99.7% in the assay with PC-3 prostate. The growth is 110% in the assay on SK-MEL-5 melanoma, 96% with LOX IMVI melanoma and 105% in the assay on SK-MEL-28 melanoma.
